Results filed as inconclusive are left out. Active and inactive are the calls of the source. Unless noted, calls come from the whole dose curve; as a rule, active = well fitted curve in the direction sought with a large enough effect; inconclusive = small, poorly fitted or top-dose-only effect, or another doubt; inactive = no such curve, though single readings can be large; an effect the other way counts as inactive or inconclusive.
Columns and labels:
[1] = molecular target: Lysosomal acid glucosylceramidase (Homo sapiens) (UniProt P04062); experiment: Glucocerebrosidase-p2 (AID 348; in the data active = potency below about 10 µM; note: potency is the fitted concentration of half-maximal effect); conditions: purified GBA, blue fluorogenic substrate, 40 min
Sequence of Lysosomal acid glucosylceramidase (Homo sapiens) (P04062 whole entry, looked up): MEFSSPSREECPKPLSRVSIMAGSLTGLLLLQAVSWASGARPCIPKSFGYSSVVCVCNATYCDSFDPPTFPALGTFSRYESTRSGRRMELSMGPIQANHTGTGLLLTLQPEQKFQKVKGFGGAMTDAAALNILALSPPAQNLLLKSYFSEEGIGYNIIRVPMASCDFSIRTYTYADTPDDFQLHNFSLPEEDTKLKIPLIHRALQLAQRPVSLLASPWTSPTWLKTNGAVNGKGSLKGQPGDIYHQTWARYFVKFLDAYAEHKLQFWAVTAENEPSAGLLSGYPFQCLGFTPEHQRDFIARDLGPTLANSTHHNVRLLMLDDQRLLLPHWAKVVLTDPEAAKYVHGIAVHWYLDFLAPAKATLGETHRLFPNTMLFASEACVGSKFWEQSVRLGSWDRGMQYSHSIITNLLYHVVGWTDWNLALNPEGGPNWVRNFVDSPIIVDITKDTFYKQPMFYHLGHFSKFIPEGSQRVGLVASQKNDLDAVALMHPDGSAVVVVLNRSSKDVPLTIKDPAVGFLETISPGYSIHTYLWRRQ
Method in brief: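 Compounds titrated from 0.6 nM upwards against 0.2 nM enzyme in pH 5.9 citric acid/KH2PO4, taurocholate, tween-20; blue fluorogenic substrate 80 uM, 40 min room temperature, stopped and read Ex 365/Em 440 for AC50.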

[2] = AP1 Signaling Pathway (AID 357; active = well fitted curve in either direction with a large enough effect, not every such curve was filed as active;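 note: ME-180 reporter cells stimulated with EGF at its EC50 level; % is set by controls: 0 for no effect and ±100 for the full control effect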); conditions: ME-180 AP-1-bla reporter, EGF-induced, beta-lactamase ratio, 5 h; at 7.69 µM (top of the series) unless noted
Method in brief: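 Modulation of EGF-driven AP-1 transcription was assessed with a beta-lactamase reporter in ME-180 cells. Compound and EC50 EGF were co-incubated 5 hours at 37 °C before 2.5-hour CCF4 loading at room temperature and dual-emission reading.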

[3] = molecular target: Cytochrome P450 1A2 (Homo sapiens) (UniProt P05177); experiment: p450-cyp1a2 (AID 410; calls by dose curve; note: potency is the fitted concentration of half-maximal effect); conditions: recombinant CYP1A2, luciferin-ME demethylation, luminescence; series mostly up to 57 µM
Sequence of Cytochrome P450 1A2 (Homo sapiens) (P05177 whole entry, looked up): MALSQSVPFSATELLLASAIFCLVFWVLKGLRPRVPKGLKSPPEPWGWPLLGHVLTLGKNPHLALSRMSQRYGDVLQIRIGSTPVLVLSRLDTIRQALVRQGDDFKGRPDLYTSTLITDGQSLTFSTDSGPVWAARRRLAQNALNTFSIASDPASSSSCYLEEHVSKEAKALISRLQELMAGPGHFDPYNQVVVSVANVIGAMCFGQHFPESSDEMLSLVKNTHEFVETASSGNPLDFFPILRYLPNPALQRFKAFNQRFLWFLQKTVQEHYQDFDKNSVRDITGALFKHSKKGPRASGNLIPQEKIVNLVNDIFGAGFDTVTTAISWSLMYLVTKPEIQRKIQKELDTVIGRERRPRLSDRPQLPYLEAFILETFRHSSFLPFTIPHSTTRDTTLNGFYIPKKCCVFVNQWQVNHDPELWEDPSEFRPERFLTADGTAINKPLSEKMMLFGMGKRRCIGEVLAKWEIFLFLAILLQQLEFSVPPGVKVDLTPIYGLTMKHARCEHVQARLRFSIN
Method in brief: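 Human CYP1A2 (20nM) demethylated Luciferin-ME at its Km (100uM) in 100mM KPO4. After 10 min compound preincubation, NADPH regeneration ran the reaction 60 min at room temperature. Luciferin was read by luminescence, normalized to 57 uM furafylline.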

[4] = NFAT Signaling Pathway (AID 444; active = well fitted curve in either direction with a large enough effect, not every such curve was filed as active;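 note: carbachol stimulus at about its EC50 of 1 µM final; % is set by controls: 0 for no effect and ±100 for the full control effect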); conditions: Jurkat NFAT-bla M1, carbachol, beta-lactamase ratio, 5 h; at 7.69 µM (top of the series) unless noted
Method in brief: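 Jurkat cells with NFAT-driven β-lactamase reporter and co-expressed M1 receptor, stimulated with carbachol (final 1 uM, ~EC50), compound titration, 5 h at 37 °C. CCF4 loaded 1 h at RT; 460/530 nm ratio gave %activity and AC50.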

[5] = Stat Signaling Pathway (AID 446; active = well fitted curve in either direction with a large enough effect, not every such curve was filed as active;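 note: ME-180 cervical cancer cells given 40 pM IL-6 alongside compound; SIE-controlled beta-lactamase reporter measured as 460/530 nm FRET emission ratio; % is set by controls: 0 for no effect and ±100 for the full control effect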); conditions: ME-180 SIE beta-lactamase reporter, IL-6 stimulated, 5 h; at 7.69 µM (top of the series) unless noted
Method in brief: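 ME-180 SIE-bla cells; overnight plating; cpd + IL-6 40 pM, 5 h, 37 C; LiveBLAzer 2.5 h RT; 460/530 nm emission ratio. Normalized to 300 pM IL-6 and 125 nM JAK inhibitor controls.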

[6] = molecular target: Glucocorticoid receptor (Homo sapiens) (UniProt P04150); experiment: GR-GFP Redistribution (AID 450;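 active = compounds whose dose series gives a full or clear partial fitted curve of increased nuclear translocation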; note: potency is the fitted concentration of half-maximal effect); conditions: U2OS GR-GFP nuclear translocation, laser cytometry, 2 h
Sequence of Glucocorticoid receptor (Homo sapiens) (P04150 whole entry, looked up, the tested form may be a part): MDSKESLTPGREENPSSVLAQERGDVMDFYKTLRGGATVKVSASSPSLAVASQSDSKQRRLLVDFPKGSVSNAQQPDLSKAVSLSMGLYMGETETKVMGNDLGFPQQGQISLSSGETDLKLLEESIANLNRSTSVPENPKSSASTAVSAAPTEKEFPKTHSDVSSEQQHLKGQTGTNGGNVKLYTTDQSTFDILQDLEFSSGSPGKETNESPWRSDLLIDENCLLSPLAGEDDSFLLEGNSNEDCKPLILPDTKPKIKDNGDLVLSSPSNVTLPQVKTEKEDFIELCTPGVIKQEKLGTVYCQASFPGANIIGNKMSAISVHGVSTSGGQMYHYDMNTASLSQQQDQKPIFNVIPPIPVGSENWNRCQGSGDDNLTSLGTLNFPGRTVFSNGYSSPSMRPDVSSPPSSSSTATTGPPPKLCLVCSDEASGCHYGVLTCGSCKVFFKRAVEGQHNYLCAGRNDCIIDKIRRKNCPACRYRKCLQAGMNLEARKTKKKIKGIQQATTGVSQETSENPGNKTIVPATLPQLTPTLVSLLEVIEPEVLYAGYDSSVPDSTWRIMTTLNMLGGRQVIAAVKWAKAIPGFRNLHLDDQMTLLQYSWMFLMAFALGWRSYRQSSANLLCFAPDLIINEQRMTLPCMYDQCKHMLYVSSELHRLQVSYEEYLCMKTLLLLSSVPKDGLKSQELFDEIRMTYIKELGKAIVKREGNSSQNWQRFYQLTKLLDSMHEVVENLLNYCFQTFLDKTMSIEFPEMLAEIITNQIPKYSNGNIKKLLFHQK

[7] = molecular target: Glucocorticoid receptor (Homo sapiens) (UniProt P04150); experiment: GR-EFC Redistribution (AID 451; calls by dose curve; note: potency is the fitted concentration of half-maximal effect); conditions: CHO-K1 GR-EFC translocation, beta-gal luminescence, 2 h
Method in brief: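 CHO-K1 cells expressing nuclear EA and GR-ED fragments of b-gal; compounds titrated up to 46 uM final, 2 h at 37 C. GR nuclear translocation read as complemented b-gal luminescence after 1 h RT detection.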

[8] = molecular target: Mitogen-activated protein kinase 10 (Mus musculus) (UniProt Q61831); experiment: JNK3 AlphaScreen Assay (AID 530; active = well fitted curve in either direction with a large enough effect, not every such curve was filed as active;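 note: kinase came from lysate of stimulated human HepG2 cells; signal reports phosphorylation of biotinylated GST-cJun 1-79 at Ser73 with 10 µM ATP; % is set by controls: 0 for no effect and ±100 for the full control effect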); conditions: JNK3 lysate, c-Jun phosphorylation; series mostly up to 57.1 µM
Method in brief: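 qHTS format: compounds tested as titrations against IL-1beta/TNF-alpha-activated HepG2 lysate JNK3 with biotin-GST-cJun substrate and 10 uM ATP at room temperature. Loss of anti-phospho-cJun AlphaScreen signal indicates inhibition.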

[9] = molecular target: 3',5'-cyclic-AMP phosphodiesterase 4B (Homo sapiens) (UniProt Q07343); experiment: qHTS Assay for Inhibitors of PDE-IV (AID 607; active = well fitted activation curve with a large enough effect in the main read-out, with a control signal flat, not every such curve was filed as active; note: % of control where 0% means no effect); conditions: HEK293 ACTOne CNG channel cells, membrane potential fluorescence; series mostly up to 22.9 µM
Sequence of 3',5'-cyclic-AMP phosphodiesterase 4B (Homo sapiens) (Q07343 whole entry, looked up): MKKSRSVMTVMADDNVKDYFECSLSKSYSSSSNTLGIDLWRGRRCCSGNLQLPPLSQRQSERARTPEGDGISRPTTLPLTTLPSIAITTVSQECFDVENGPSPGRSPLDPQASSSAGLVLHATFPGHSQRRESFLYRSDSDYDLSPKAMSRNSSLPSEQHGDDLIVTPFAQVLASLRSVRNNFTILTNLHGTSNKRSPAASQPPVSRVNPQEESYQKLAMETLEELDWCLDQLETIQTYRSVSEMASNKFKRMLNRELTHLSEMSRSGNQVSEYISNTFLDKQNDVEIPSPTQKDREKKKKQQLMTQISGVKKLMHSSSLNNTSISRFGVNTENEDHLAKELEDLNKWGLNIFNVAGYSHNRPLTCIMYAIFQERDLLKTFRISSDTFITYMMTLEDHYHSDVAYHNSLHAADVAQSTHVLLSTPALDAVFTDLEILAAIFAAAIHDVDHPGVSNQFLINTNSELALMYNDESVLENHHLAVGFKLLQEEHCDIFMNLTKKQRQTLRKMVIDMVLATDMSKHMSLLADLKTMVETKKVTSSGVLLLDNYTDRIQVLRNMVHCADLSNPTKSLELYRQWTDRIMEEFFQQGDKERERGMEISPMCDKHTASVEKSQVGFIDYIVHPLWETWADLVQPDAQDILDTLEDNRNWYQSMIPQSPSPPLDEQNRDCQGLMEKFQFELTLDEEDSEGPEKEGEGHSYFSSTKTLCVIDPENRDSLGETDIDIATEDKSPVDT
Method in brief: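 ACTOne HEK293 cells carry a modified cAMP-gated CNG channel and express endogenous PDE4; plated 1000 cells/well, compounds up to 22.9 uM final. Membrane-potential dye fluorescence (ex 535/em 590) was read; parental cells received 10 uM forskolin + 100 uM RO 20-1724.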

[10] = molecular target: Cytochrome P450 3A4 (Homo sapiens) (UniProt P08684); experiment: qHTS Assay for Activators of Cytochrome P450 3A4 (AID 885); conditions: recombinant CYP3A4, Luciferin-PPXE luminescence, 60 min; series mostly up to 57.1 µM; note: nearly all actives have a fitted effect of over 65% in size
Sequence of Cytochrome P450 3A4 (Homo sapiens) (P08684 whole entry, looked up): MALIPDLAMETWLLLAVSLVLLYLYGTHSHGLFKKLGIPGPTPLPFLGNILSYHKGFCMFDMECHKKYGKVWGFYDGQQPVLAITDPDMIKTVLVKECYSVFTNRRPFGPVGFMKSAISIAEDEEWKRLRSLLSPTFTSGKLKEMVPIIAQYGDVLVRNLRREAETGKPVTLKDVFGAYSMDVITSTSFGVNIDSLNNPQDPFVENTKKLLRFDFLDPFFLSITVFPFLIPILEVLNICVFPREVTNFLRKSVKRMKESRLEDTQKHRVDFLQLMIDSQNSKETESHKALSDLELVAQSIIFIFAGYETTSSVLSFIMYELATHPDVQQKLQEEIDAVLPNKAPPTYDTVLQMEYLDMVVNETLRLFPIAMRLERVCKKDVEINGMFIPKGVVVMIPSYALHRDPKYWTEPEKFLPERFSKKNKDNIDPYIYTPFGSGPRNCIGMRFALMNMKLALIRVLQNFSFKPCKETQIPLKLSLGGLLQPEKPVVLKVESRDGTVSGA
Method in brief: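 20nM CYP3A4 + 25uM Luciferin-PPXE (=KM), 200mM KPO4; cpd 10 min RT; NADPH regen, 60 min RT; stop w/ detection buffer, 20 min; luminescence. Normalized to 57 uM ketoconazole.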

[11] = molecular target: Dual specificity protein kinase CLK4 (Homo sapiens) (UniProt Q9HAZ1); experiment: qHTS Assay for Inhibitors of CDC-like Kinase 4 (Kinase-Glo Assay) (AID 1770); conditions: recombinant Clk4, Kinase-Glo ATP depletion luminescence; series mostly up to 66.7 µM; note: nearly all actives have a fitted effect of over 65% in size; note: potency is the fitted concentration of half-maximal effect
Sequence of Dual specificity protein kinase CLK4 (Homo sapiens) (Q9HAZ1 whole entry, looked up): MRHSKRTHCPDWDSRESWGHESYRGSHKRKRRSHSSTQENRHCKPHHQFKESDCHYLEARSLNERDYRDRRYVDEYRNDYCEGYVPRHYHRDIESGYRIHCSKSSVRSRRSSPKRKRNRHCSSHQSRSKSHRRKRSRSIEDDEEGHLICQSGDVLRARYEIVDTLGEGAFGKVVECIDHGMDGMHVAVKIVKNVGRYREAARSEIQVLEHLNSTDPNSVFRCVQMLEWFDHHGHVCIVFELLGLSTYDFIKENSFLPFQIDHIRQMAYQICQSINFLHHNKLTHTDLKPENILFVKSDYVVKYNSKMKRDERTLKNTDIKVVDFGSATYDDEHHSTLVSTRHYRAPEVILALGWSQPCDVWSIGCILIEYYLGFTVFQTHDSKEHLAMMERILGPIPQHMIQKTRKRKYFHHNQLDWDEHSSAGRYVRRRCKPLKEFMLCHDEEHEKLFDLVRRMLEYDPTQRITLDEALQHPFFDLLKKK
Method in brief: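 25 nM Clk4 with 100 uM RS repeat peptide and 1 uM ATP (final) in Tris pH7.5, 10 mM MgCl2, 4.5 h at room temperature. Remaining ATP measured by Kinase-Glo luciferase luminescence.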

[12] = molecular target: Dual specificity protein kinase CLK4 (Homo sapiens) (UniProt Q9HAZ1); experiment: qHTS Assay for Inhibitors of CDC-like Kinase 4 (ADP-Glo Assay) (AID 1771); conditions: recombinant CLK4, ADP-Glo luminescence; series mostly up to 80 µM; note: nearly all actives have a fitted effect of over 70% in size; note: potency is the fitted concentration of half-maximal effect
Method in brief: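 Clk4 (25 nM) was incubated 1 hr at room temperature with 100 uM RS repeat peptide and 1 uM ATP in buffer with 2 mM MgCl2, 0.5 mM EGTA, 2.5 mM DTT. ADP formed was quantified by ADP-Glo luminescence.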

[13] = molecular target: Ubiquitin carboxyl-terminal hydrolase 1 (Homo sapiens) (UniProt O94782); experiment: Inhibitors of USP1/UAF1: Pilot qHTS (AID 504865); conditions: purified USP1/UAF1, Ub-rhodamine cleavage fluorescence; series mostly up to 54.9 µM;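 note: rhodamine fluorescence freed from ubiquitin-rhodamine substrate followed over time; top concentration of the series differs between compounds; % is set by controls: 0 for no effect and ±100 for the full control effect; nearly all actives have a fitted effect of over 35% in size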
Sequence of Ubiquitin carboxyl-terminal hydrolase 1 (Homo sapiens) (O94782 whole entry, looked up): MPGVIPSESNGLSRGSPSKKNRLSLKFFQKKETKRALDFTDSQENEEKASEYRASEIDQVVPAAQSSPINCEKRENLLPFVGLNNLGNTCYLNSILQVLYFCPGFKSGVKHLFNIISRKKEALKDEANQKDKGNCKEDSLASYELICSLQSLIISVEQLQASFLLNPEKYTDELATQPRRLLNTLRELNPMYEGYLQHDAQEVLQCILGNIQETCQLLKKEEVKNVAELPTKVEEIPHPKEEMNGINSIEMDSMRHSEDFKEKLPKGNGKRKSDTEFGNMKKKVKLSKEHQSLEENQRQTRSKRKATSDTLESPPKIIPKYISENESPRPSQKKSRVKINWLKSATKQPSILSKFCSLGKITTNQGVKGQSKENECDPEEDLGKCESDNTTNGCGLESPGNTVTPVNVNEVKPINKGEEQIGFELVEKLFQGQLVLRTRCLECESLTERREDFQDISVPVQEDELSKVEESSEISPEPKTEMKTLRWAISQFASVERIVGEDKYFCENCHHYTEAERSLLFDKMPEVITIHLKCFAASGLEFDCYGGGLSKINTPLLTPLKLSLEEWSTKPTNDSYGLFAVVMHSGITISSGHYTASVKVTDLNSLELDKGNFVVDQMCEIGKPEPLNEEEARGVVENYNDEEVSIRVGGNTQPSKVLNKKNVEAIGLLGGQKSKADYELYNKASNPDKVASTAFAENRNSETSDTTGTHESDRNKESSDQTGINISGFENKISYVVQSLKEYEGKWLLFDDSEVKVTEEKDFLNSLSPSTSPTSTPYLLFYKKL
Method in brief: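 USP1/UAF1 complex at 1 nM preincubated 15 min at room temperature with compound, then Ub-Rho substrate added at 150 nM final. Fluorescence (480/540 nm) read kinetically in 50 mM HEPES pH 7.8, 0.5 mM EDTA, 1 mM TCEP, 0.1 mg/ml BSA, 0.01% Tween-20.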

[14] = Primary qHTS for small molecule stabilizers of the endoplasmic reticulum resident proteome: Secreted ER Calcium Modulated Protein (SERCaMP) assay (AID 1508630); conditions: SH-SY5Y GLuc-SERCaMP (Gaussia luciferase released on ER calcium loss) secretion, thapsigargin, luminescence; series mostly up to 38.4 µM; note: % is set by controls: 0 for no effect and ±100 for the full control effect
Method in brief: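 GLuc-SERCaMP-expressing SH-SY5Y cells, pretreated 16 h with compound, are challenged with thapsigargin to empty ER calcium stores; after 4 h, coelenterazine is added directly to the medium and luminescence is imaged.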

[15] = molecular target: Cytochrome P450 2C9 (Homo sapiens) (UniProt P11712); experiment: qHTS Assay for Inhibitors and Substrates of Cytochrome P450 2C9 (AID 883); conditions: recombinant CYP2C9, luciferin-H luminescence, 60 min; series mostly up to 57.1 µM; note: % is set by controls: 0 for no effect and ±100 for the full control effect; nearly all actives have a fitted effect of over 60% in size
Sequence of Cytochrome P450 2C9 (Homo sapiens) (P11712 whole entry, looked up): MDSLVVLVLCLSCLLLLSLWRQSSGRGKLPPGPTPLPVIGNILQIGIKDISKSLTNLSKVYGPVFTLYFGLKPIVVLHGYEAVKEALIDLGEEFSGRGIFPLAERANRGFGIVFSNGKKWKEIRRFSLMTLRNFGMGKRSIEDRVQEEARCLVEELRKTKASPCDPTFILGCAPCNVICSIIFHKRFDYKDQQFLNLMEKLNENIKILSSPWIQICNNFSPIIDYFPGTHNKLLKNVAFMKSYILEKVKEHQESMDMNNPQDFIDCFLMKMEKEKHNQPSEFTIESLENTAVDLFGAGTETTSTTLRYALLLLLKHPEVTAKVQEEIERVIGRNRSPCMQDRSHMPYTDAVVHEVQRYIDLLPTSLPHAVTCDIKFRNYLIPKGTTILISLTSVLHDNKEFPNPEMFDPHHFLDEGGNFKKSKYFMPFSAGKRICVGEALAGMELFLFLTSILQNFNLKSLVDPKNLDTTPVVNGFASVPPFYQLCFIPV
Method in brief: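 10nM CYP2C9 + 100uM Luciferin-H (=KM), 25mM KPO4; cpd 10 min 37C; NADPH regen, 60 min 37C; stop/detect with P450 Glo-Buffer 20 min; luminescence. Norm. to 57uM sulphaphenazole as full inhibition.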

COCCn1c(=O)c(C)nc2cncnc21
active: Potency [3] 15.8 µM
inactive: Potency [1] > 11.4 µM | activity change, negative = inhibition [2] -8.48% | activity change, negative = inhibition [4] 3.43% | activity, negative = inhibition [5] -7.75% | Potency [6] > 9.22 µM | Potency [7] > 46 µM | Potency [8] | Potency [9] | Potency [10] | Potency [11] | Potency [12] | Potency [13] | outcome [14]

Cc1cccc(CNc2cc(-c3ccccc3Cl)ncn2)c1
active: Potency [3] 3.16 µM | Potency [11] 28.2 µM | Potency [12] 28.2 µM
inactive: Potency [1] > 11.4 µM | activity change, negative = inhibition [2] 13.1% | activity change, negative = inhibition [4] -3.92% | activity, negative = inhibition [5] 0.338% | Potency [6] > 46 µM | Potency [7] > 46 µM | Potency [8] | Potency [9] | Potency [10] | outcome [14]

COc1ncc2nc(-c3ccc(Cl)cc3)c(=O)n(Cc3cccs3)c2n1
inactive: Potency [1] > 11.4 µM | activity change, negative = inhibition [2] -16.7% | activity change, negative = inhibition [4] 2.52% | activity, negative = inhibition [5] -18.3% | Potency [6] > 9.22 µM | Potency [7] > 46 µM | Potency [8] | Potency [9] | Potency [11] | Potency [12] | Potency [13] | outcome [14]

CN1CCN(c2ccnc(-c3cccnc3)n2)CC1
active: Potency [11] 25.1 µM | Potency [12] 15.8 µM
inactive: Potency [1] > 11.4 µM | activity change, negative = inhibition [2] -0.185% | activity change, negative = inhibition [4] 0.489% | activity, negative = inhibition [5] 12.4% | Potency [6] > 46 µM | Potency [7] > 46 µM | Potency [8] | Potency [9] | Potency [13] | outcome [14]

CN(C)c1ncc2nc(-c3ccc(Cl)cc3)c(=O)n(C)c2n1
inactive: Potency [1] > 11.4 µM | activity change, negative = inhibition [2] 24.8% | Potency [6] > 9.22 µM | Potency [7] > 46 µM | Potency [8] | Potency [9] | Potency [11] | Potency [12] | Potency [13] | outcome [14]
active: Potency [3] 1.58 µM

Cc1cnc(CNc2ncnc3ccc(-c4cccc(NS(C)(=O)=O)c4)cc23)cn1
active: Potency [3] 3.98 µM | Potency [11] 25.1 µM | Potency [12] 15.8 µM
inactive: Potency [1] > 11.4 µM | activity change, negative = inhibition [2] -5.16% | activity, negative = inhibition [5] -9.12% | Potency [6] > 46 µM | Potency [7] > 46 µM | Potency [9] | activity change, negative = inhibition [15] 32.5% [at 2.29 µM] | Potency [10] | Potency [13] | outcome [14]

Source: PubChem BioAssay (NCATS)
